# According to PubChem BioAssay (EPA / NIEHS):
# “And” between values parts separate entries of the source, which are not always exact repeats. Identical values can stand only once. Inconclusive results are not listed. The source made the active and inactive calls. The calls were made as follows, unless noted: active = hit-call score of the fitted dose curve at least 0.9, where 1 is the maximum; inactive = score below 0.9.
# How the values were obtained:
# [1] = CCTE_Mundy_HCI_Cortical_Synap_Neur_Matur_BPCount: CCTE's Synaptogenesis and Neurite Maturation Assay in rat cortical cells for Branch Point Count, Mundy Lab (AID 2284211)
# In short: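 Rat primary cortical cultures, AraC added DIV 5; chemicals dosed DIV 7 through DIV 12. Fixed cells stained for MAP2, synaptophysin and Hoechst; neurite branch points counted by automated high-content imaging, fitted relative to DMSO.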
# [2] = CCTE_Mundy_HCI_Cortical_NOG_NeuriteCount: CCTE's Neurite Outgrowth Assay in rat cortical cells for Neurite Count, Mundy Lab (AID 2284212);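 also: cells fixed about two days after chemical exposure began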
# Experimental: (§1) CCTE_Mundy_HCI_Cortical_NOG is a multiplexed, cell-based-readout assay that uses rat primary cortical cells with measurements taken at 50.33 hours after chemical dosing in a microplate: 96-well plate.CCTE_Mundy_HCI_Cortical_NOG_NeuriteCount is one of four components of the CCTE_Mundy_HCI_Cortical_NOG assay. It measures neurite outgrowth related to the number of neurites using High Content Imaging of fluorescently labelled markers.[…] Using a type of morphology reporter, loss -of-signal activity can be used to understand developmental effects.
# (§2) Exposure starts 2 hours post-plating by adding 10 ul of the working solution to 90 ul of media in the wells for a 1/10 dilution. Forty-eight hours after chemical treatment cells are fixed by direct addition of 100 ul of warm (37C) Dulbecco's phosphate buffered saline (DPBS) fixative solution containing 8% paraformaldehyde, 8% sucrose, and 0.1% of 3 mg/ml Hoechst 33342 into each well. Primary antibodies are prepared by dilution in Immunocytochemical Staining Buffer (ISB), 10X Dulbecco's PBS, 0.1% Saponin, 5% Bovine Serum Albumin, 0.5% NaN3 (Sodium Azide) and betaIII-tubulin (rabbit anti-betaIII-tubulin, 1:800) followed by Alexa Fluor-488 secondary (1:500) to label neuronal cell bodies and neurites. A Cellomics ArrayScan VTi HCS Reader is used for automated image acquisition and analysis of neurite outgrowth.
# [3] = CCTE_Mundy_HCI_Cortical_Synap_Neur_Matur_NeuriteLength: CCTE's Synaptogenesis and Neurite Maturation Assay in rat cortical cells for Neurite Length, Mundy Lab (AID 2284214)
# In short: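 Rat primary cortical cultures, AraC added DIV 5, dosed DIV 7 through DIV 12 […]. Fixed, MAP2/synaptophysin immunostained with Hoechst; neurite length by high-content imaging, fitted in positive direction versus DMSO.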
# [4] = CCTE_Mundy_HCI_Cortical_Synap_Neur_Matur_NeuriteCount: CCTE's Synaptogenesis and Neurite Maturation Assay in rat cortical cells for Neurite Count, Mundy Lab (AID 2284222)
# In short: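 Chemical exposure runs DIV 7–12 in rat cortical cultures, glia suppressed by AraC at DIV 5; measurement is at DIV 12. Imaging-derived neurite counts are fitted against DMSO baseline.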
# [5] = CCTE_Mundy_HCI_hN2_NOG_NeuriteLength: CCTE's Neurite Outgrowth Assay in human hN2 cells for Neurite Length, Mundy Lab (AID 2284220; active = hit-call score of the fitted dose curve at least 0.9, where 1 is the maximum)
# In short: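 Plate hNP1-derived neurons, then add chemical 2 h later as a 1/10 dilution. Stain with anti-βIII-tubulin then Alexa Fluor-488 secondary, and image automatically to measure neurite length.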
# [6] = CCTE_Mundy_HCI_hN2_NOG_NeuriteCount: CCTE's Neurite Outgrowth Assay in human hN2 cells for Neurite Count, Mundy Lab (AID 2284219; active = hit-call score of the fitted dose curve at least 0.9, where 1 is the maximum)
# Experimental: as §1, with “CCTE_Mundy_HCI_hN2_NOG” for “CCTE_Mundy_HCI_Cortical_NOG”, “immature neurons derived from hNP1 neuroprogenitor” for “rat primary cortical”, “plate.CCTE_Mundy_HCI_hN2_NOG_NeuriteCount” for “plate.CCTE_Mundy_HCI_Cortical_NOG_NeuriteCount”, “to” for “to the”
# as §2
structure (smiles),measurement,setting,value
CC#C[C@]1(O)CC[C@H]2[C@@H]3CCC4=CC(=O)CCC4=C3[C@@H](c3ccc(N(C)C)cc3)C[C@@]21C,AC50,[1],18.4 µM (active) and 27.4 µM (active)
same,AC50,[2],62 µM (active) and 24.4 µM (active)
same,AC50,[3],15.9 µM (active) and 27.7 µM (active)
same,AC50,[4],17.9 µM (active) and 23.1 µM (active)
CN1CCC[C@H]1c1cccnc1,outcome,[3],inactive
same,outcome,[5],inactive
CC1=C(/C=C/C(C)=C/C=C/C(C)=C/C(=O)O)C(C)(C)CCC1,AC50,[6],12.1 µM (active)
same,AC50,[5],0.417 µM (active)
